Legend:
Assay type in all cases: functional
[1] = molecular target: Solute carrier family 2, facilitated glucose transporter member 1 (Homo sapiens) (UniProt P11166); test: ST_JUDE_LEISH: Cytotoxicity at 2uM final concentration against transgenic Leishmania Mexicana promastigotes LmGLUT1 that are glucose transport deficient and complemented with the human glucose transporter GLUT1. Activity is measured by DNA content using SYBR green in vitro
[2] = molecular target: Hexose transporter 1 (Plasmodium falciparum) (UniProt O97467); test: ST_JUDE_LEISH: Cytotoxicity at 2uM final concentration against transgenic Leishmania Mexicana promastigotes LmPfHT that are glucose transport deficient and complemented with the Plasmodium falciparum hexose transporter. Activity is measured by DNA content using SYBR green in vitro
[3] = molecular target: Glucose transporter (Leishmania mexicana) (UniProt O61059); test: ST_JUDE_LEISH: Cytotoxicity at 2uM final concentration against transgenic Leishmania Mexicana promastigotes LmGT2 that are glucose transport deficient and complemented with the L. Mexicana glucose transporter 2. Activity is measured by DNA content using SYBR green in vitro

Solute carrier family 2, facilitated glucose transporter member 1 (Homo sapiens), sequence (P11166 whole entry): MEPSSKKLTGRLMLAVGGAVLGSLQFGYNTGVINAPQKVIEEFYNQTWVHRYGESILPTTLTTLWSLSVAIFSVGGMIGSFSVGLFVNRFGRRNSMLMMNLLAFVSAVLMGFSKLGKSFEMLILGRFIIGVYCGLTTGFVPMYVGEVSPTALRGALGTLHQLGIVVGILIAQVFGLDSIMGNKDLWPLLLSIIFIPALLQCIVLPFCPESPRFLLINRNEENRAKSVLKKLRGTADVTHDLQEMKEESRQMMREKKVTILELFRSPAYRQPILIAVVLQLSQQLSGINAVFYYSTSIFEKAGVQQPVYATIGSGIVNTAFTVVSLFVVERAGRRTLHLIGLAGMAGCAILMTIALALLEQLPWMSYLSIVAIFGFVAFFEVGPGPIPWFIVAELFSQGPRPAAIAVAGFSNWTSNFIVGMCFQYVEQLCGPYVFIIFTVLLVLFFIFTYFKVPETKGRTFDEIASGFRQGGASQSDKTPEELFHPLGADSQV

SMILES | inhibition [1] [%] | inhibition [2] [%] | inhibition [3] [%]
Cc1cccc2nc(-c3cccc(-c4cccc(NC(=O)c5cn(C)c(=O)n5C)c4)c3)[nH]c12 | 1.98 | 1.44 | -0.64
CS(=O)(=O)c1cccc2sc(N3CCN(C(=O)c4ccc([N+](=O)[O-])o4)CC3)nc12 | 35.6 | 23.7 | 3.97
O=C(Nc1cccnc1)c1ccc(-c2cc3ccncc3cc2OC2CCNCC2)s1 | 2.38 | 2.54 | 2.16
COc1ccc(CCNCC(O)COc2nccc3c(S(=O)(=O)N4CCCNCC4)cccc23)cc1OC (stereo not drawn) | -1.57 | -1.2 | -2.89
C=CCOC(=O)O[C@@H]1[C@@H](OC(=O)OCC=C)[C@@H](OC)O[C@H](COC(c2ccccc2)(c2ccccc2)c2ccccc2)[C@H]1OC(=O)OCC=C | 4.46 | 3.53 | 4.42
CC(CN1CCN(C)CC1)C(=O)Nc1ccc(-c2ccc(-c3nc4cc(C(F)(F)F)ccc4[nH]3)cc2)cc1 (stereo not drawn) | 6.67 | 4.86 | 2.49

Reference: ChEMBL document CHEMBL3433997, “St. Jude Leishmania screening dataset” (2016)
